# Assay outcomes: PubChem BioAssay, National Center for Advancing Translational Sciences (NCATS)
# In the library only some 11% were active in any assay of this set; here they are far more common.
# NS1 function inh: qHTS Assay for Inhibitors of Influenza NS1 Protein Function; Potency, µM (highest dose often 46.1 µM), for inactives: at the highest dose activity, positive = more growth; 0.4% of 270,000 active; calls by dose curve; also: actives are rising curves; nearly all actives have a fitted effect of over 50% in size
#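 Growth recovery, yeast-based: influenza A NS1 expressed in S. cerevisiae causes slow growth, and suppressors are detected by OD600. The parent strain without NS1 is used as positive control.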
# HCV inh: qHTS Assay for Inhibitors of Hepatitis C Virus (HCV). AID 651820, 2012. Potency, µM (doses to about 41.8 µM), for the others: at the top dose activity change, negative = inhibition, most hits filed as inhibitors. Huh7.5.1 HCVcc-Cre infection, luciferase reporter, 44 h. 3.4% of 340,000 active; also: % is scaled to controls: 0 for no effect and ±100 for the full control effect
#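 Whole-lifecycle infectious HCVcc-Cre system; cells 1,000/well, compound then virus (~0.5 moi) added 4 h after plating, 44 h culture. Luciferase read 15 sec following 15 min substrate incubation, room temp.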
# Pf growth 96h: Primary qHTS for delayed death inhibitors of the malarial parasite plastid, 96 hour incubation; 6.9% of 320,000 active; P. falciparum luciferase reporter growth, 96 h; Potency, µM (highest dose often 28.7 µM), inactives show top-dose activity change, negative = inhibition, usual class: inhibitors; also: % is scaled to controls: 0 for no effect and ±100 for the full control effect
#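 Plates of compound plus infected erythrocytes (2% hematocrit, 0.05% parasitemia final) incubate 96 hours, 37 C, 5% CO2. Detection reagent added; reduced luminescence from the parasites' luciferase reporter flags inhibition.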
# Vaccinia mCherry: qHTS for Stage-Specific Inhibitors of Vaccinia Orthopoxvirus: mCherry Reporter Primary qHTS. Vaccinia virus mCherry reporter infection, fluorescence. Potency, µM (highest dose often 36.5 µM), for inactives: top-dose activity change, negative = inhibition, most hits filed as inhibitors. 0.63% of 310,000 active; calls by dose curve; tested in A549 cells; also: % is scaled to controls: 0 for no effect and ±100 for the full control effect; nearly all actives have a fitted effect of over 35% in size
# Pf growth 48h: Primary qHTS for delayed death inhibitors of the malarial parasite plastid, 48 hour incubation | P. falciparum luciferase growth in erythrocytes, 48 h | Potency, µM (doses to about 28.7 µM), for the others: top-dose activity change, negative = inhibition, hits mostly inhibitors | 5.9% of 310,000 active | AID 504832, 2011; also: % is scaled to controls: 0 for no effect and ±100 for the full control effect
#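 Luminescence readout; reporter = integrated firefly luciferase in P. falciparum. RBC culture at 2% hematocrit, 0.1% parasitemia final, 37 C/5% CO2; decreased signal taken as growth inhibition.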
# Vaccinia Venus: qHTS for Stage-Specific Inhibitors of Vaccinia Orthopoxvirus: Venus Reporter Primary qHTS. 0.46% of 330,000 active. Vaccinia virus Venus reporter expression, fluorescence. Potency, µM (doses to about 36.5 µM), for the others: at the top dose activity change, negative = inhibition, actives largely listed as inhibitors. AID 720580, 2013; calls by dose curve; tested in A549 cells; also: % is scaled to controls: 0 for no effect and ±100 for the full control effect; nearly all actives have a fitted effect of over 30% in size
# * hit, by the source's call; i = inactive; ? = inconclusive; nt = not tested or not shown; [ ] = another dose, or the depositor's remark. Unless noted, calls follow the shape of the dose curve; as a rule, active = well fitted inhibition curve with a large enough effect; inconclusive = small, poorly fitted or top-dose-only effect, or another doubt; inactive = no such curve, though single readings can be large or run the other way. Potency is read from the fitted curve at half-maximal effect.
SMILES,NS1 function inh,HCV inh,Pf growth 96h,Vaccinia mCherry,Pf growth 48h,Vaccinia Venus
O=C(NC1CCS(=O)(=O)C1)c1c(NC(=O)C2COc3ccccc3O2)sc2c1CCCC2 (stereo unspecified),15%,?,51%,nt,?,-11%
COC(=O)[C@@]12CCCCN1[C@H](c1ccc(-c3ccc4c(c3)OCO4)c(OC)c1)[C@@H]1C(=O)N(C)C(=O)[C@@H]12,nt,?,13µM*,?,5.2µM*,?
O=C(NCCC1=CCCCC1)C1CC(=O)N(C2CCCCC2)C1 (stereo unspecified),-20%,-6%,4%,i,7%,0%
CS(=O)(=O)Nc1ccc(C(=O)Nc2ccc3c(c2)OCO3)cc1,nt,-24%,10%,-14%,71%,-10%
COc1ccc(-c2nc(C#N)c(N3CCc4ccccc4C3)o2)cc1OC,10%,11µM*,-24%,nt,1%,nt
COc1cc2c(cc1OC)-c1cc3ccc(OC)c(OC)c3c[n+]1CC2,nt,?,0.17µM*,-13%,0.19µM*,-17%
O=C(c1cn(Cc2ccccc2)c2ccccc12)C1CC1,nt,?,0%,0%,-22%,-10%
Cc1nc2ccc(NS(=O)(=O)c3ccc(F)c(C)c3)cc2[nH]1,?,7.1µM*,58%,nt,-8%,nt
OCC1(Cc2ccccc2)CCN(Cc2cnc(-c3ccc(Cl)cc3)nc2)CC1,2%,10µM*,32%,-22%,?,-11%
Cc1ccccc1NC(=O)CSc1nnc(Cc2ccccc2)o1,1%,17%,-14%,-10%,-20%,-10%
COc1ccc2sc(-c3ccc(N(C)C)cc3)c(C#Cc3cncn3C)c2c1,nt,2.5µM*,nt,?,nt,?
O=C(Nc1ncn[nH]1)c1c(Cl)ccc(Cl)c1Cl,-3%,-5%,31%,i,35%,-14%
O=c1cc(CN2CCN(c3ccccc3)CC2)c2c(ccc3ccccc32)o1,-19%,0%,10µM*,nt,13µM*,-19%
CNc1ccc(-c2cccc(C(=O)N3CCOCC3)c2)cn1,nt,nt,nt,32%,nt,7%
COc1ccc(N2CCC(CNC(=S)Nc3cccc(OC)c3)C2)cc1 (stereo unspecified),25%,-6%,-3%,nt,?,nt
OC1CCN(Cc2ccc(OCc3ccccc3)cc2)CC1,-2%,-16%,4.1µM*,i,127%,-8%
Cc1ccccc1C(=O)NN(C)c1nc2ccccc2nc1C(F)(F)F,1%,19%,82%,nt,-13%,-21%
CCCCC(=O)NC(NC(=S)N1CCOCC1)C(Cl)(Cl)Cl (stereo unspecified),4%,-5%,nt,i,8.3µM*,-4%
Cc1cc(/C=C2\SC(=O)NC2=O)c(C)n1-c1ccc(N(C)C)cc1,0%,37%,4%,i,11%,-19%
COc1ccc(OC)c(N2CC(O)=C(c3nc4ccccc4s3)C2=N)c1,-15%,25µM*,?,-9%,?,-26%
COc1ccccc1NC(=O)/C=C/c1ccc(OC)c(S(=O)(=O)N2CCOCC2)c1,nt,?,-5%[5.75 µM],-12%,13µM*,-12%
CN(Cc1ccccc1)c1ncnc2sccc12,-24%,8.9µM*,-1%,i,11%,-8%
Cc1ccccc1C(=O)O/N=C/c1c(N2CCOCC2)n(C)c2ccccc12,-276%,1µM*,2.3µM*,nt,2.6µM*,nt
COc1ccc([C@H]2C[C@H](O)[C@@H](n3cc(COC(=O)c4ccccc4)nn3)CN2C(=O)C2CCCCC2)cc1,nt,nt,nt,12%,nt,-15%
COc1ccc(Br)c(Cn2c(C)c(C(=O)N(C)Cc3ccc(F)cc3)sc2=O)c1,nt,nt,nt,1%,nt,-2%
SMILES,NS1 function inh,HCV inh,Pf growth 96h,Vaccinia mCherry,Pf growth 48h,Vaccinia Venus
COc1ccc(S(=O)(=O)N2CCOCC2)cc1NC(=O)/C=C/c1ccc(F)cc1,nt,?,?,-18%,?,?
CN1CCN(S(=O)(=O)c2ccc(SCCOc3ccc(Cl)cc3)nc2)CC1,nt,?,?,?,?,-21%
COC(=O)c1ccc(CSc2nc3c(c(=O)n2-c2ccc(Br)cc2)SCC3)o1,-33%,-8%,9.3µM*,-3%,nt,0%
Cn1c(=N)n(CC(O)c2cccc3ccccc23)c2ccccc21 (stereo unspecified),-10%,11µM*,nt,nt,nt,-6%
Cc1nn(-c2ccccc2)c(C)c1Cc1ccc(O)cc1,-10%,?,47%,nt,43%,nt
Cc1ccc(S(=O)(=O)CC(=O)c2cc3cccc(C)c3oc2=O)cc1,4%,12%,16%,nt,18%,nt
ClCCN1CCN(c2ccnc3cc(Cl)ccc23)CC1,?,-14%,0.83µM*,nt,0.83µM*,nt
CCOC(=O)c1cnc2c(C(F)(F)F)cccc2c1NCCCN1CCOCC1,8%,?,222%,nt,5.2µM*,nt
CC(C)Oc1ccc(S(=O)(=O)N2CCOCC2)cc1NC(=O)C1=COCCO1,nt,23%,12µM*,i,?,-13%
Cn1c(SCC(=O)Nc2nc3ccccc3s2)ncc(C(=O)Nc2ccccc2)c1=O,nt,nt,nt,i,nt,-8%
CC(=O)NCCC(=O)Nc1cc(S(=O)(=O)N2CCOCC2)ccc1N1CCCC1,nt,10%,0%,-13%,12µM*,-6%
CC(C)C(=O)N1CCN(c2ccccc2NC(=O)c2ccc(C#N)cc2F)CC1,nt,6%,0%,0%,?,-2%
COc1ccc(NC(=O)CN(C)C(=O)c2cc(-c3ccc(OC)cc3)nc3ccccc23)cc1,nt,?,?,-9%,9.3µM*,-14%
COC(=O)Nc1ccc(S(=O)(=O)NCCCCCC(=O)O)cc1,0%,7%,2.9µM*,2%,7%,5%
COc1cc(/C=C(\C#N)c2ccccn2)ccc1OCc1ccccc1Cl,11%,?,2.3µM*,-4%,1.9µM*,4%
Nc1ccc(Cc2ccc(N)c(O)c2)cc1O,nt,1%,?,-2%,171%,-4%
COP(=O)(C#Cc1ccccc1)C(O)c1ccc(Br)cc1 (stereo unspecified),-1%,7%,62%,-21%,?,-11%
COc1cc(NC(=O)CSc2nc3ccccc3nc2Cc2ccc(Cl)cc2)cc(OC)c1,nt,nt,nt,-21%,nt,-15%
Cc1cc(NC(=O)CSc2nc(C(C)C)nc3ccccc23)no1,16%,13µM*,?,nt,?,nt
Cc1nc(SCC(=O)OCc2ccccc2)c2c(=O)n(C)c(=O)n(C)c2n1,-44%,5%,?,-20%,7.4µM*,3%
Cc1cc(NC(=O)CSc2nc3ccccc3c(=O)n2Cc2ccc(F)cc2)no1,-1%,?,12µM*,nt,?,nt
COc1ccc(-c2nc(-c3ccc(O)cc3O)cs2)cc1OC,-31%,?,?,-26%,-15%,-19%
